Potency and affinity values are given separately.
These molecules were tested against Protein translocase subunit SecA (Escherichia coli (strain K12)) (UniProt P10408) (assay: Assay to Identify E. coli SecA ATPase Inhibitors). Settings: 30 µM.
Format: functional
Parameters: scale not given: direction of the effect not stated beside the values

Sequence of Protein translocase subunit SecA (Escherichia coli (strain K12)) (P10408 whole entry): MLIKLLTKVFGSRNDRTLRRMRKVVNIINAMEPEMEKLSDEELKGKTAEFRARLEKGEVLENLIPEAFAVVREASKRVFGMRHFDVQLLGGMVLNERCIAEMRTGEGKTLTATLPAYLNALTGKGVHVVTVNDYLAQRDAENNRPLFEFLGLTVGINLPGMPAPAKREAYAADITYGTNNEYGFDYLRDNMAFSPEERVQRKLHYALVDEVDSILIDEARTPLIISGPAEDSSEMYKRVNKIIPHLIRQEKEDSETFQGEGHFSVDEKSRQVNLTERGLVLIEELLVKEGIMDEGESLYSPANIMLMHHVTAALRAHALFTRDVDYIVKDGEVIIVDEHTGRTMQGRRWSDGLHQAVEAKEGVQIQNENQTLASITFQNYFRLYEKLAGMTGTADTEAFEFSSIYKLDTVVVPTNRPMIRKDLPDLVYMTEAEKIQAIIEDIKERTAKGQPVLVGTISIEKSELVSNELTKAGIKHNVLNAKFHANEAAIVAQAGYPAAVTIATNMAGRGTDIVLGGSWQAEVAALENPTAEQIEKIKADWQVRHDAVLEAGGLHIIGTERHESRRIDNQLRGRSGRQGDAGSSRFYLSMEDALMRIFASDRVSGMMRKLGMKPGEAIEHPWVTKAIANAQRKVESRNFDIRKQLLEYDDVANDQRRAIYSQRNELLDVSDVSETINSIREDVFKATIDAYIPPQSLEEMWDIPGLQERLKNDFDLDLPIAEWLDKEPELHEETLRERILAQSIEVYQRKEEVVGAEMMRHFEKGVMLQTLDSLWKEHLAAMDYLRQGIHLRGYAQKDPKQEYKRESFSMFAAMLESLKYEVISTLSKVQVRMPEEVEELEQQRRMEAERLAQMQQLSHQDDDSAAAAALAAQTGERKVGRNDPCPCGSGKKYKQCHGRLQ

| SMILES | Percent Effect [%] |
| --- | --- |
| CCCS(=O)(=O)c1ncc(CN2CCC(CO)CC2)n1CC1CCCO1 (stereo not given) | 0.687 |
| CS(=O)(=O)NC1CCN(C(=O)NCCc2ccccc2F)CC1 | -4.12 |
| Cn1ccc(CN2CCC(CCc3ccc(O)cc3)CC2)cc1=O | -1.04 |
| Cc1cc(N2CCN(CCO)CC2)nc(-c2ccncc2)n1 | -0.472 |
| COc1c(CNC2CCN(C(C)(C)C)CC2)c(C(C)C)nn1C | -3.54 |
| O=C1[C@@H]2CCN(Cc3ccncc3)C[C@@H]2OCCN1c1ccccc1 | -4.52 |
| CC(C)c1cc(NC(=O)c2ccc(NC3CC3)nc2)[nH]n1 | -5.31 |
| CN(C)C(=O)N1C[C@@H]2CC[C@H](C1)N(Cc1ccc3nsnc3c1)C2 | -2.91 |
| Cc1csc(N2CCCN(Cc3noc(C)n3)CC2)n1 | -2.54 |
| CC(C)c1nccn1C1CCCN(C(=O)c2ccc3c(c2)OCO3)C1 (stereo not given) | 1.45 |
| Cc1nc(C)n(C2CCCN(C(=O)c3cc(C(N)=O)cs3)C2)n1 (stereo not given) | -7.57 |
| CCN1CC(C(=O)NCc2ccccc2-n2cccn2)CC1=O (stereo not given) | -2.49 |
| Cc1cnn(C2CN(CC(O)c3ccc(F)cc3)C2)c1 (stereo not given) | 1.74 |
| CC(C)CN1CCN(Cc2nc3ccccc3[nH]2)[C@H]2CS(=O)(=O)C[C@H]21 | -0.363 |
| OCCC1CN(C2CCC2)CCN1C1CCCC1 (stereo not given) | -3.14 |
| Cc1cc(C)c2nc(CN3CC[C@@H](O)C3)cc(O)c2c1 | -2.1 |
| c1ccc(CN2CCN(Cc3cscn3)CC2)cc1 | -3.29 |
| O=C(CSc1nncs1)N1CCN(Cc2ccc(Cl)s2)CC1 | -2.74 |
| CC1CN(C(=O)CN(Cc2ccco2)C2CC2)CCO1 (stereo not given) | -2.04 |
| C=Cc1ccc(C(=O)N2CCCC(Nc3ccc(OC)cc3)C2)cc1 (stereo not given) | -0.54 |
